HEK cytotox = HEK 293 cell cytotoxicity. HEK 293 viability, ATP luminescence (CellTiter-Glo), 48-72 h. Potency, µM (doses to about 115 µM), most hits filed as inhibitors. hit rate 6.6% among 94,000. AID 1345083; note: nearly all actives have a fitted effect of over 60% in size
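250 HEK 293 cells/well; compound by pintool; incubated 48 or 72 hr at 37 degree Celsius; CellTiter-Glo added, 10 min RT, luminescence imaged.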
3T3 cytotox = kills NIH 3T3 cells; NIH 3T3 viability, CellTiter-Glo ATP luminescence, 48-72 h; Potency, µM (top dose mostly 96.7 µM), hits mostly inhibitors; hit rate 4.3% among 94,000; AID 1345082; note: nearly all actives have a fitted effect of over 55% in size
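First NIH 3T3 cells are plated at 400 cells/well; next compound is pinned in; then plates incubate 48 or 72 hr at 37 °C; finally CellTiter-Glo is added and luminescence read after 10 min.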
Luciferase inh = Photinus pyralis luciferase inhibition | hit rate 2.5% among 76,000 | P08659 | Potency, µM (highest dose often 115 µM), most hits filed as inhibitors | AID 1347043 | purified P. pyralis luciferase, luminescence, biochemical; note: nearly all actives have a fitted effect of over 65% in size
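Purified P. pyralis luciferase (10nM final) in 50mM Tris acetate pH 7.5, 10mM Mg acetate, 0.01% Tween-20, 0.05% BSA with 10uM D-luciferin and 10uM ATP. Compounds titrated qHTS. Luminescence imaged on CCD.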
hNpr1 antagonist = blocks ANP-stimulated signaling of human Npr1 receptor | hit rate 1.6% among 76,000 | Potency, µM (top dose mostly 46.3 µM), actives largely listed as inhibitors | HEK293 hNpr1 GloSensor cGMP, ANP-stimulated luminescence | P16066; calls by dose curve; note: nearly all actives have a fitted effect of over 60% in size
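Compound pre-incubated 30 min at room temperature on GloSensor-loaded HEK293 cells stably carrying hNpr1 and the pGS-40F cGMP biosensor. Stimulation uses hNppA at 0.1 nM final; luminescence is taken at baseline and 20 min post-agonist.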
GPT2 inh = GPT2 alanine aminotransferase inhibition. Q8TD30. Recombinant GPT2, coupled pyruvate oxidase/HRP Amplex Red fluorescence. Potency, µM (titrated, usually from 57.7 µM), actives largely listed as inhibitors. hit rate 0.25% among 100,000. AID 1671188; note: nearly all actives have a fitted effect of over 60% in size
Target sequence (Q8TD30 whole entry, looked up): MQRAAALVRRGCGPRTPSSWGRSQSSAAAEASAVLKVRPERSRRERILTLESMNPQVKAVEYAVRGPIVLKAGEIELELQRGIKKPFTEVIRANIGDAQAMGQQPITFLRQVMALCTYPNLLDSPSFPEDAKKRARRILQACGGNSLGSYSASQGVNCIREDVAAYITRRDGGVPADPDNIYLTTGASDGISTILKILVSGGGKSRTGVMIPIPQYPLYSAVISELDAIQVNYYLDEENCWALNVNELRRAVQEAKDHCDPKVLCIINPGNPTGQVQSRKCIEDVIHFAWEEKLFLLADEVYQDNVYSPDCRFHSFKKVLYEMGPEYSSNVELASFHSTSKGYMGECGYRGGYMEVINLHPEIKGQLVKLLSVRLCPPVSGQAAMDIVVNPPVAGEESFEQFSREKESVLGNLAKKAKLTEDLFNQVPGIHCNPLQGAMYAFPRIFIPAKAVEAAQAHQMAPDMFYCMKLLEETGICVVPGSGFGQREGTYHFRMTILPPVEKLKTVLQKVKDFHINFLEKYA
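Inhibition is scored from Amplex Red fluorescence generated when pyruvate oxidase and HRP act on pyruvate released by GPT2. Reactions contain 10ng/uL enzyme, 250uM a-KG and 2mM L-alanine and run 30 min at room temperature.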
Large screens that a line does not name were inactive. A selection: hits, their analogues and other compounds. The true share with any hit is near 10%. Unless noted, calls come from the whole dose curve; as a rule, active = well fitted curve in the direction sought with a large enough effect; inconclusive = small, poorly fitted or top-dose-only effect, or another doubt; inactive = no such curve, though single readings can be large; an effect the other way counts as inactive or inconclusive.

COc1cccc(Nc2ncc3c(n2)C(C)(C(=O)NCC2CC2)CC3)c1 (stereo not given)	HEK cytotox 50µM, 3T3 cytotox inconclusive
CC1(C(=O)NCc2ccccc2)COCc2cnc(Nc3ccccc3)nc21 (stereo not given)	HEK cytotox inconclusive, 3T3 cytotox inconclusive
COc1ccccc1CNC[C@H]1Cn2cc(-c3ccccc3OC)nc2CO1	HEK cytotox 112µM, 3T3 cytotox 79µM
COc1ccc(C(=O)NC2CCN(c3cc(-c4cccs4)[nH]n3)CC2)cc1	HEK cytotox inconclusive, 3T3 cytotox inconclusive, Luciferase inh 18µM
O=C(CC1=C2CCCCC2N(Cc2ccccc2)C1=O)N1CCc2ccccc2C1 (stereo not given)	HEK cytotox 50µM, 3T3 cytotox inconclusive
CN(CCc1ccccc1)CCN1CC2(CCN(c3ncccc3C#N)CC2)OC1=O	HEK cytotox 40µM, 3T3 cytotox inconclusive
CCCCOC(=O)NC(=O)C1c2ccccc2Oc2ccccc21	none (no result: HEK cytotox, 3T3 cytotox, Luciferase inh, hNpr1 antagonist)
COc1ccc(CCNC(=O)c2ccc(Cn3ccn4nc5c(c4c3=O)CCCC5)cc2)cc1OC	HEK cytotox 39.8µM, 3T3 cytotox inconclusive, hNpr1 antagonist inconclusive
COc1cccc(-c2ccc(CN3CCCC3C(=O)N3CCN(c4ncccn4)CC3)cc2)c1 (stereo not given)	HEK cytotox inconclusive, 3T3 cytotox 20µM (no result: Luciferase inh, hNpr1 antagonist)
COc1ccc(-c2nc(CC3CCN(C(=O)c4ccoc4)C3)no2)cc1 (stereo not given)	HEK cytotox inconclusive, 3T3 cytotox inconclusive (no result: Luciferase inh, hNpr1 antagonist)
Cc1nc(CN2C[C@H](C(=O)Nc3cccc(F)c3)C[C@@H]2c2ccc(F)cc2)cs1	HEK cytotox 40µM, 3T3 cytotox 40µM, GPT2 inh inconclusive
COCCNC(=O)[C@H]1C[C@H](Oc2ccccc2)CN1Cc1cn(C)c2ccccc12	HEK cytotox 40µM
Cc1ccc(Cl)cc1N1CCN(C(=O)CCn2ccn3nc4c(c3c2=O)CCCC4)CC1	HEK cytotox inconclusive, 3T3 cytotox inconclusive, hNpr1 antagonist inconclusive
CN(C)c1nccnc1OC1CCN(C(=O)c2ccn[nH]2)C1 (stereo not given)	Luciferase inh 25µM
O=C(NCC1CC1)c1ccc2nccn2c1	none (no result: Luciferase inh, hNpr1 antagonist)
F[C@@H]1CN(C2CCOCC2)C[C@@H]1OCc1nc2ccccc2o1	none
O=C(NCC(=O)N1CCC(Cc2ccccc2)CC1)c1ccc(-c2cnc3ccccc3c2)cc1	HEK cytotox 10µM, 3T3 cytotox inconclusive (no result: Luciferase inh, hNpr1 antagonist)
CC(C)(N)c1cn(CC2CCN(C(=O)NC3CCCCCC3)CC2)nn1	none
COc1ccccc1OCCC1CCN(C(=O)NCC(C)C)C1 (stereo not given)	none
Cn1ncc2c(C(=O)Nc3cccc(Cl)c3)cc(-c3ccc(Cl)cc3Cl)nc21	HEK cytotox 22.4µM, 3T3 cytotox 31.6µM (no result: Luciferase inh, hNpr1 antagonist)
Cc1ccc(C)c(Cn2ccn3nc4c(c3c2=O)CCCC4)c1	HEK cytotox 39.8µM, 3T3 cytotox inconclusive
Cc1nc(CN2C(=O)OC3(CCN(CCc4ccccc4)CC3)C2(C)c2ccccc2)cs1 (stereo not given)	HEK cytotox inconclusive
O=C1CO[C@H]2CCN(Cc3ccccc3)CC[C@@H]2N1CCc1cccnc1	HEK cytotox inconclusive
Cn1ncc2c(C(=O)Nc3cccc(Cl)c3)cc(-c3ccccc3F)nc21	HEK cytotox inconclusive (no result: Luciferase inh, hNpr1 antagonist, GPT2 inh)
c1ccc(-c2nnc([C@H]3CCN(C4CCC4)C3)o2)cc1	HEK cytotox inconclusive, Luciferase inh 25µM
O=C(Nc1ccccc1)[C@@H]1C[C@@H](c2cccc(C(F)(F)F)c2)N(CC2CCOCC2)C1	HEK cytotox 56µM, 3T3 cytotox inconclusive, hNpr1 antagonist inconclusive, GPT2 inh inconclusive
NC1CCCCN(Cc2cc(-c3ccccc3OC(F)(F)F)no2)C1 (stereo not given)	HEK cytotox inconclusive, 3T3 cytotox inconclusive
CCOCC1(C)COc2ccc(C(=O)Nc3ccc(F)c(Cl)c3)cc2N1 (stereo not given)	HEK cytotox 40µM, 3T3 cytotox 32µM, Luciferase inh inconclusive, hNpr1 antagonist inconclusive
NC(=O)CNC(=O)c1cc2c(s1)CCN(C(=O)c1ccc(Cl)cc1)C2	GPT2 inh inconclusive
CC1(c2ccccc2)N(Cc2ccccc2C#N)C(=O)OC12CCN(Cc1ccccc1F)CC2 (stereo not given)	HEK cytotox inconclusive, 3T3 cytotox inconclusive
O=C(c1cccc2[nH]ccc12)N1CC(Oc2cccc(-c3nc(-c4ccccc4)no3)c2)C1	HEK cytotox 35µM, 3T3 cytotox inconclusive, Luciferase inh inconclusive
CC1=CC2=C(C)C(=O)C(C)(O)C(O)C2CO1 (stereo not given)	none (no result: HEK cytotox, 3T3 cytotox, Luciferase inh, hNpr1 antagonist)
Cc1ccccc1OCc1nc(C2CN(C(=O)Cc3cccc(F)c3)C2)no1	HEK cytotox 45µM, 3T3 cytotox 40µM
Cc1cc(Cl)ccc1NC(=O)N1C[C@H](c2nc(-c3cccnc3)no2)[C@@H](C)C1	HEK cytotox 45µM
COc1ccc(CNC(=O)C[C@@H]2CCNC[C@@H]2Cc2cc(C(C)(C)C)on2)cc1	HEK cytotox inconclusive
CC(C)c1noc(C2CCCN2C(=O)c2cc(-c3cccs3)n(C)n2)n1 (stereo not given)	Luciferase inh 32µM
COc1cccc(CC(=O)N2CCC3(CC2)CC(c2nc(C)no2)N(C)C3)c1 (stereo not given)	none (no result: Luciferase inh, hNpr1 antagonist)
CC(C)CNC(=O)c1cc(-c2ccc(F)cc2)c2nncn2n1	HEK cytotox inconclusive, 3T3 cytotox 45µM (no result: Luciferase inh, hNpr1 antagonist)
O=C(NC1CCN(c2cc(-c3ccc(F)cc3)[nH]n2)C1)c1ccc(Br)o1 (stereo not given)	HEK cytotox inconclusive, 3T3 cytotox inconclusive, GPT2 inh inconclusive
Cc1nn(-c2ccccc2)c2c1C(C(C)C)N(C1CCCN(C(=O)c3ccc(F)cc3)C1)C2=O (stereo not given)	HEK cytotox 28.2µM, 3T3 cytotox inconclusive (no result: Luciferase inh, hNpr1 antagonist, GPT2 inh)
CCCCCC(=O)N1[C@@H](c2ccco2)[C@@H](C(=O)OCC)C[C@]12CCCCNC2=O	3T3 cytotox inconclusive (no result: Luciferase inh, hNpr1 antagonist, GPT2 inh)
Cn1ncc2c(C(=O)NCc3ccc(F)cc3)cc(-c3ccc(Cl)nc3)nc21	HEK cytotox 40µM, 3T3 cytotox inconclusive (no result: Luciferase inh, hNpr1 antagonist)
CC(=O)Nc1cccc(-c2nc(-c3c(C)noc3C)cc3c2cc(-c2ccccc2)n3C)c1	HEK cytotox inconclusive, 3T3 cytotox 11.2µM
CCC(CC)C(=O)NCc1cccnc1Oc1cccc(C(F)(F)F)c1	HEK cytotox inconclusive
COc1cccc(S(=O)(=O)N2CCC3(CC2)N(c2ccccc2)C(=O)CS3=O)c1 (stereo not given)	none (no result: Luciferase inh, hNpr1 antagonist)
COc1ccc(C(=O)N2CCc3nc(-c4ccccc4)nc(-c4ccc(OC)cc4)c3C2)cc1	HEK cytotox inconclusive
